Data from the supplement of paper PMC3334620.
In all, about 33,000 sequences were measured (“E-score (-0.5 to 0.5)”: median about -0.011, highest 2% from about 0.28 on). The entries come from a sample that favours the highest values as a whole.

Biological target: T1, Gcr1 (UniProt P07261)
T1 sequence: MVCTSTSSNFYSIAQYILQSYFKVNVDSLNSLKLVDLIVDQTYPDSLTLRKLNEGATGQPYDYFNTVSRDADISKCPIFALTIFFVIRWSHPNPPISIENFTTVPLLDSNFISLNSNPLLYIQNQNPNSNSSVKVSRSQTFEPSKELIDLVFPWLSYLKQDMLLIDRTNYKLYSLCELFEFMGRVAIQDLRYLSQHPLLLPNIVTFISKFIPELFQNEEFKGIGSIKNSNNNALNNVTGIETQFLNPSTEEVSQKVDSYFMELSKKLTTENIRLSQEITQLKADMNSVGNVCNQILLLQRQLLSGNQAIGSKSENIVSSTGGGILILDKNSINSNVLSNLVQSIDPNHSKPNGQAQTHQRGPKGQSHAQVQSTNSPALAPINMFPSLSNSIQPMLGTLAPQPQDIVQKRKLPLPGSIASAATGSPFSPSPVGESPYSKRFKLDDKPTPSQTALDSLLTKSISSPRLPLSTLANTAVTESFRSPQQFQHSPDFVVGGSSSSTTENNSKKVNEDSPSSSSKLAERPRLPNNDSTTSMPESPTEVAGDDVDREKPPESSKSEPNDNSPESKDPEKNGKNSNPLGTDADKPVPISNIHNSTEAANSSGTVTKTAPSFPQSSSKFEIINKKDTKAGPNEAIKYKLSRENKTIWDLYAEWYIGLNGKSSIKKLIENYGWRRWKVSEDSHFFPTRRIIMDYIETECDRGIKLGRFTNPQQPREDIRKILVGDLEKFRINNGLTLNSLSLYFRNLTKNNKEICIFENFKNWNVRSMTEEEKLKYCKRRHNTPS
Assay: PBM E-score (8-mer binding enrichment) (E-score (-0.5 to 0.5)); higher = stronger / more preferred TF binding
Details: protein concentration: 100 nM; construct: GST-full length
Protocol: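 Universal 'all 10-mer' protein binding microarrays (Agilent AMADID 015681) probed with GST-tagged S. cerevisiae TFs (full-length or DBD) made by in vitro transcription/translation (PURExpress), about 100-200 nM. Bound TF was detected with fluorescent anti-GST. Each ungapped 8-mer (which stands for itself and its reverse complement) is scored by the PBM enrichment score (E-score), a modified Wilcoxon-Mann-Whitney statistic from -0.5 to +0.5, computed with the Universal PBM Analysis Suite. Scale: above 0.35 generally sequence-specific binding.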

Sequence	PBM E-score
GGGGAACC	0.161
GGCTTTCA	-0.109
GCACCCTA	0.297
CAGATAAC	-0.13
TGCATCCA	0.182
CCTTTTCA	-0.164
CTTTACTC	-0.104
ATAGTAGA	0.191
CTTCCGAC	-0.00712
ACATCCAG	0.251
GCAGGGGA	-0.102
AAGCCCGA	0.0664
AAAATGGA	0.142
GACAGCTA	-0.113
CGGGAAGC	0.317
CAAGCCGC	-0.00721
CGCACCCG	0.0194
TCGCCTAA	0.0844
AATGGGAT	0.28
GACACCCC	-0.0371
TCACTGGA	0.219
ACACGAAT	0.319
AAGCAGCG	0.135
GCAGCTAA	0.329
TAGAACCA	0.0906
CGGGCGTA	-0.097

Sequence	PBM E-score
ACGCTGCC	0.339
GCTTTCTA	-0.196
CTTCCAAA	0.338
ATTCATAA	-0.0219
AGAGGAAA	-0.0469
GAATGCGC	0.164
CAGGCAGA	-0.0141
TATTGGGA	-0.02
AAGAATCC	0.391
CAAGCTGC	0.149
GCAGAGAA	-0.0151
ACGTGTAT	0.0211
GGACTGGA	-0.0243
ATCCGGAT	0.286
CTGGCGTC	0.279
ATGCATCA	-0.0769
GTCCACAA	0.224
CAGCATCA	-0.00923
AATAGACA	-0.116
GCGCAGCC	0.292
CGGGTATC	0.131
AAAATAGG	0.335
GGGCGAGA	-0.0433
TAGCACCA	0.323
CCGGCGCG	-0.112
CTTCCGGA	0.347

Sequence	PBM E-score
GCACGCCC	-0.122
GCGATCAC	-0.0279
ATCGCCGG	0.123
GGGACCCC	0.00587
AACCAAGG	-0.00121
CTTCCAAG	-0.132
AGTCCTGG	0.0342
AGAGGGGC	-0.044
AATACAAG	0.293
GGCATCTA	0.347
CATCCAAG	-0.0862
GCCATCCA	0.086
ACGCCTCA	-0.137
ATCCCTTA	-0.00764
AGAATCCC	0.321
CCTATTTA	0.247
AAGCAGAT	-0.03
TATTTAAA	0.243
GAGGAAGC	0.391
CAAGAGCG	0.0229
AAGAAGAA	0.303
CGAGACGC	0.131
GAAGCGCA	0.129
CGCTAGTC	-0.153
ATCTGGAA	0.333
CTGGTTGA	-0.09

Sequence	PBM E-score
GCCCAAAC	0.111
GGAACCCC	0.394
CCGGCTTA	-0.0254
ACAGGTAA	0.0538
GAAGCCCC	0.381
GACGGACA	-0.264
CAGTCTAC	-0.0756
CAGGGAGG	-0.257
CGGGAGCC	0.337
CAGTGGAA	0.244
CCTGAGAG	-0.131
GGGATCCA	0.347
GACGCCCA	0.427
CAATCGGG	0.0633
AGATCAGA	-0.0273
ATTATGGA	0.161
GAGTTGCA	-0.0956
GACCCCCC	-0.241
GATCTCAC	-0.257
AATGGAAG	0.27
GGCATCCC	0.4
CCCTACTA	0.0892
CGTGCTGA	-0.14
AGATGCTC	0.0444
AGATCCCC	0.156
CGGAAGCA	0.0914

Sequence	PBM E-score
TGCGCCCA	0.0933
TCAGCCAA	-0.102
AGCGAGCA	-0.108
AGACCGAA	-0.18
CAAGTGGC	0.146
AAGGTGCC	0.144
ACTGTAGA	-0.079
AAACCAAA	0.066
ATCAGATA	-0.111
GCTTCCGA	0.386
ACGCGTCT	0.155
ACCCACTG	0.147
CGATCCCC	0.111
GCATCCGA	0.33
ACAGCTTG	-0.199
CGTCTCCC	0.0616
AACCGGGT	0.0617
ACGGCGCC	0.312
ACAGTGGC	0.00948
ACCTCTAA	0.16
GGGGCACA	-0.0447
ATTCCAAA	0.307
CATCACGG	-0.01
ACTCTAAT	-0.029
TCGCCGCA	0.0198
AGGGCGTC	0.26

Sequence	PBM E-score
CAAGGAAC	0.0885
CAGTGATA	0.0897
CTGGACGA	-0.0396
CGCTGCCC	0.164
CCCAATAA	0.0668
TTCCACAA	0.347
CAACTTCA	-0.0643
ATGGATCA	-0.201
CAGGATGA	0.0175
CGAAGCCA	0.272
CACCAGTC	-0.02
ACACTGGA	0.264
AGACCGCT	-0.2
AGCTTACG	0.0302
CGAGCGGA	-0.113
AATCGGGC	0.114
GATCCTGA	0.0899
AAGATGCT	0.288
TACCTCTA	0.238
ATTACTGG	0.362
GCGAGCGC	-0.0888
CCCAGAAG	0.233
AATAGGCG	0.168
AGTGGAGG	0.082
CGTCTCCA	0.284
TCAACTAA	-0.00686

Sequence	PBM E-score
GCGCATAC	0.0321
AATTACAT	0.0891
GAGCATAC	-0.155
AACGCCGC	0.123
AAGATATT	0.125
TACCAGTA	0.224
AGACACTA	-0.0252
CCAATACC	0.205
CGGAACCA	0.114
CATTCCCC	-0.0585
TCATCTAA	-0.0664
AGGAAGAG	-0.0854
AACTACTC	0.0802
CATTTGGC	-0.0265
AGCACCCT	0.277
CCCACCAG	0.0742
AACAATCC	-0.0423
CTGGAACA	-0.0357
CAGGATCG	0.154
CAGCCCCG	-0.107
